Data from the supplement of paper PMC10037445.
In all, about 2,900 compounds were measured (“NF-kB SEAP reporter activity, fold change vs agonist alone”: median about 0.99, highest 2% from about 2.6 on). This excerpt belongs to a sample that is enriched for the highest values.

Columns and labels:
RAW-Dual [1] = experiment: NF-kB SEAP reporter activity, fold change vs agonist alone; higher = enhanced NF-kB activity; details: cytotoxicity flag (confluency mask): not cytotoxic
Procedure, shortened: (§1)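 RAW-Dual macrophages were seeded in DMEM at 50,000 cells/well in 384-well plates, given 50 nL of library stock by pin tool, and given a PRR agonist 1 h later. Plates were held at 37 °C, 5% CO2 for 20 hours, after which supernatant was read for IRF by QuantiLuc luminescence and for NF-κB by QuantiBlue absorbance at 620 nm. Reporter activity is expressed as fold change over wells that received agonist alone. A well was called cytotoxic when IncuCyte confluency fell below 70% of agonist controls in both mask sets.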

RAW-Dual [2] = experiment: NF-kB SEAP reporter activity, fold change vs agonist alone; cytotoxicity flag (confluency mask): not cytotoxic; higher = enhanced NF-kB activity
Procedure, shortened: as §1

RAW-Dual [3] = experiment: NF-kB SEAP reporter activity, fold change vs agonist alone; cytotoxicity flag (confluency mask): cytotoxic (confluency <70% of control); higher = enhanced NF-kB activity
Procedure, shortened: as §1

[4] = library stock concentration (final ~1000-fold dilution): 10 mM, agonist: Imiquimod (TLR7) […]
[5] = library stock concentration (final ~1000-fold dilution): 10 mM, agonist: MPLA (TLR4) […]
[6] = agonist: ODN 1826 (TLR9) 0.5 ug/mL
[7] = agonist: Pam2CSK4 (TLR2/6) 0.1 ug/mL
[8] = agonist: Pam3CSK4 (TLR2/1) 0.1 ug/mL

Structure (SMILES): O=C(O)CC(C(=O)O)N1C(=O)/C(=C2/C(=O)Nc3ccc(Br)cc32)SC1=S (stereo unspecified)
- NF-kB SEAP reporter activity (RAW-Dual [1]; [4]): 1.33
- NF-kB SEAP reporter activity (RAW-Dual [1]; [5]): 1.72

Structure (SMILES): O=C(O)CC(C(=O)O)N1C(=O)/C(=C2/C(=O)Nc3ccc(Br)cc32)SC1=S (stereo unspecified) (library stock concentration (final ~1000-fold dilution): 10 mM)
- NF-kB SEAP reporter activity (RAW-Dual [2]; agonist: LPS (TLR4) 0.1 ug/mL): 0.98
- NF-kB SEAP reporter activity (RAW-Dual [2]; [6]): 1.56
- NF-kB SEAP reporter activity (RAW-Dual [2]; [7]): 1.02
- NF-kB SEAP reporter activity (RAW-Dual [2]; [8]): 1.06

Structure (SMILES): COc1ccccc1Oc1c(NS(=O)(=O)c2ccc(C(C)(C)C)cc2)nc(-c2ncccn2)nc1OCCO.O (library stock concentration (final ~1000-fold dilution): 10 mM)
- NF-kB SEAP reporter activity (RAW-Dual [2]; agonist: LPS (TLR4) 0.1 ug/mL): 1.15
- NF-kB SEAP reporter activity (RAW-Dual [2]; [6]): 1.01
- NF-kB SEAP reporter activity (RAW-Dual [2]; [7]): 1.06
- NF-kB SEAP reporter activity (RAW-Dual [2]; [8]): 1.1

Structure (SMILES): COc1ccccc1Oc1c(NS(=O)(=O)c2ccc(C(C)(C)C)cc2)nc(-c2ncccn2)nc1OCCO.O
- NF-kB SEAP reporter activity (RAW-Dual [1]; [4]): 1.02
- NF-kB SEAP reporter activity (RAW-Dual [1]; [5]): 1.1

Structure (SMILES): CC(C)OC(=O)CCC/C=C\CC1C(O)CC(O)C1CCC(O)CCc1ccccc1 (stereo unspecified) (library stock concentration (final ~1000-fold dilution): 10 mM)
- NF-kB SEAP reporter activity (RAW-Dual [2]; agonist: LPS (TLR4) 0.1 ug/mL): 1.4
- NF-kB SEAP reporter activity (RAW-Dual [2]; [6]): 0.911
- NF-kB SEAP reporter activity (RAW-Dual [2]; [7]): 1.1
- NF-kB SEAP reporter activity (RAW-Dual [2]; [8]): 0.929

Structure (SMILES): CC(C)OC(=O)CCC/C=C\CC1C(O)CC(O)C1CCC(O)CCc1ccccc1 (stereo unspecified)
- NF-kB SEAP reporter activity (RAW-Dual [1]; [5]): 1.43

Structure (SMILES): COc1ccc(C(=C2C(=O)Nc3ccccc32)c2ccc(OC)cc2)cc1
- NF-kB SEAP reporter activity (RAW-Dual [1]; [4]): 0.748
- NF-kB SEAP reporter activity (RAW-Dual [1]; [5]): 0.978

Structure (SMILES): COc1cc(OC)c(/C=C2/C(=O)Nc3ccccc32)c(OC)c1
- NF-kB SEAP reporter activity (RAW-Dual [1]; [4]): 1.62
- NF-kB SEAP reporter activity (RAW-Dual [1]; [5]): 1.67

Structure (SMILES): Cc1c[nH]c(C=C2C(=O)Nc3ccccc32)c1CCC(=O)O (library stock concentration (final ~1000-fold dilution): 10 mM)
- NF-kB SEAP reporter activity (RAW-Dual [2]; agonist: LPS (TLR4) 0.1 ug/mL): 0.665
- NF-kB SEAP reporter activity (RAW-Dual [2]; [6]): 0.926
- NF-kB SEAP reporter activity (RAW-Dual [2]; [7]): 0.983
- NF-kB SEAP reporter activity (RAW-Dual [2]; [8]): 0.647

Structure (SMILES): COc1ccc(C(=C2C(=O)Nc3ccccc32)c2ccc(OC)cc2)cc1 (library stock concentration (final ~1000-fold dilution): 10 mM)
- NF-kB SEAP reporter activity (RAW-Dual [2]; agonist: LPS (TLR4) 0.1 ug/mL): 1.04
- NF-kB SEAP reporter activity (RAW-Dual [2]; [6]): 0.585
- NF-kB SEAP reporter activity (RAW-Dual [2]; [7]): 0.692
- NF-kB SEAP reporter activity (RAW-Dual [2]; [8]): 0.323

Structure (SMILES): COc1cc(OC)c(/C=C2/C(=O)Nc3ccccc32)c(OC)c1 (library stock concentration (final ~1000-fold dilution): 10 mM)
- NF-kB SEAP reporter activity (RAW-Dual [2]; agonist: LPS (TLR4) 0.1 ug/mL): 3.21
- NF-kB SEAP reporter activity (RAW-Dual [2]; [6]): 2.56
- NF-kB SEAP reporter activity (RAW-Dual [2]; [7]): 1.33
- NF-kB SEAP reporter activity (RAW-Dual [2]; [8]): 1.92

Structure (SMILES): Cc1c[nH]c(C=C2C(=O)Nc3ccccc32)c1CCC(=O)O
- NF-kB SEAP reporter activity (RAW-Dual [1]; [4]): 0.662
- NF-kB SEAP reporter activity (RAW-Dual [1]; [5]): 0.848

Structure (SMILES): NC(N)=NCCCC(N)C(=O)NC(CCCN=C(N)N)C(=O)N1CCCC1C(=O)N1CC(O)CC1C(=O)NCC(=O)NC(Cc1cccs1)C(=O)NC(CO)C(=O)N1Cc2ccccc2CC1C(=O)N1C(C(=O)NC(CCCN=C(N)N)C(=O)O)CC2CCCCC21 (stereo unspecified)
- NF-kB SEAP reporter activity (RAW-Dual [1]; library stock concentration (final ~1000-fold dilution): 2 mM water, agonist: Imiquimod (TLR7) […]): 0.945
- NF-kB SEAP reporter activity (RAW-Dual [1]; library stock concentration (final ~1000-fold dilution): 2 mM water, agonist: MPLA (TLR4) […]): 1.05

Structure (SMILES): NC(N)=NCCCC(N)C(=O)NC(CCCN=C(N)N)C(=O)N1CCCC1C(=O)N1CC(O)CC1C(=O)NCC(=O)NC(Cc1cccs1)C(=O)NC(CO)C(=O)N1Cc2ccccc2CC1C(=O)N1C(C(=O)NC(CCCN=C(N)N)C(=O)O)CC2CCCCC21 (stereo unspecified) (library stock concentration (final ~1000-fold dilution): 2 mM water)
- NF-kB SEAP reporter activity (RAW-Dual [2]; agonist: LPS (TLR4) 0.1 ug/mL): 0.985
- NF-kB SEAP reporter activity (RAW-Dual [2]; [6]): 1.06
- NF-kB SEAP reporter activity (RAW-Dual [2]; [7]): 1.1
- NF-kB SEAP reporter activity (RAW-Dual [2]; [8]): 0.962

Structure (SMILES): CC12CC(O)C3CC1(O[C@@H]1O[C@H](CO)[C@@H](O)[C@H](O)[C@H]1O)C3(COC(=O)c1ccccc1)C(=O)O2 (stereo partly specified)
- NF-kB SEAP reporter activity (RAW-Dual [1]; [4]): 1.03
- NF-kB SEAP reporter activity (RAW-Dual [1]; [5]): 1.03

Structure (SMILES): CC12CC(O)C3CC1(O[C@@H]1O[C@H](CO)[C@@H](O)[C@H](O)[C@H]1O)C3(COC(=O)c1ccccc1)C(=O)O2 (stereo partly specified) (library stock concentration (final ~1000-fold dilution): 10 mM)
- NF-kB SEAP reporter activity (RAW-Dual [2]; agonist: LPS (TLR4) 0.1 ug/mL): 1.24
- NF-kB SEAP reporter activity (RAW-Dual [2]; [6]): 1.12
- NF-kB SEAP reporter activity (RAW-Dual [2]; [7]): 1.1
- NF-kB SEAP reporter activity (RAW-Dual [2]; [8]): 1.06

Structure (SMILES): CNCCCC1c2ccccc2C=Cc2ccccc21.Cl (library stock concentration (final ~1000-fold dilution): 10 mM)
- NF-kB SEAP reporter activity (RAW-Dual [3]; agonist: LPS (TLR4) 0.1 ug/mL): 0.947
- NF-kB SEAP reporter activity (RAW-Dual [3]; [6]): 0.644
- NF-kB SEAP reporter activity (RAW-Dual [3]; [7]): 0.63
- NF-kB SEAP reporter activity (RAW-Dual [3]; [8]): 0.687
